Experimental data from PubChem BioAssay (Tox21).
A number with no mark means an inactive call. Inconclusive results are not listed. Entries that show only a call come without a potency. Calls of active or inactive are those of the source. Unless noted, calls come from the whole dose curve; as a rule, active = well fitted curve in the direction sought with a large enough effect in the repeat runs; inconclusive = weak or mixed curves; inactive = no such curve, though single readings can be large; an effect the other way counts as inactive or inconclusive.

Assays:
[1] = qHTS assay to identify small molecule agonists of the TGF-beta/Smad signaling pathway - cell viability counter screen (AID 1346829); note: top concentration of the series differs between compounds; nearly all actives have a fitted effect of over 45% in size
Summary of the method: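 Tox21 qHTS format: SBE-bla HEK 293T cells treated with DMSO-dissolved compounds for 5 hr; CellTiter-Glo luminescence after 30 min at room temperature.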

[2] = qHTS assay to identify small molecule agonists of the TGF-beta/Smad signaling pathway (AID 1346859; active = well fitted activation curve with a large enough effect in the signal ratio in the repeat runs, not every such curve was filed as active; the % refers to the signal ratio; note: series mostly up to about 77 µM)
Summary of the method: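 Screening used HEK 293T SBE-bla cells at 4,000/well. Test agents: 5 hr, 37 C. Detection: FRET substrate, 2 hr RT, then excitation 405 nm with emissions at 460 and 530 nm.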

[3] = biological target: Thyrotropin-releasing hormone receptor (Homo sapiens) (UniProt P34981); test: qHTS assay to identify small molecule antagonists of the thyrotropin-releasing hormone receptor (TRHR) signaling pathway (AID 1346877; active = well fitted inhibition curve with a large enough effect in the repeat runs, not every such curve was filed as active; note: series mostly up to about 51 µM)
Chain of Thyrotropin-releasing hormone receptor (Homo sapiens) (P34981 whole entry, looked up): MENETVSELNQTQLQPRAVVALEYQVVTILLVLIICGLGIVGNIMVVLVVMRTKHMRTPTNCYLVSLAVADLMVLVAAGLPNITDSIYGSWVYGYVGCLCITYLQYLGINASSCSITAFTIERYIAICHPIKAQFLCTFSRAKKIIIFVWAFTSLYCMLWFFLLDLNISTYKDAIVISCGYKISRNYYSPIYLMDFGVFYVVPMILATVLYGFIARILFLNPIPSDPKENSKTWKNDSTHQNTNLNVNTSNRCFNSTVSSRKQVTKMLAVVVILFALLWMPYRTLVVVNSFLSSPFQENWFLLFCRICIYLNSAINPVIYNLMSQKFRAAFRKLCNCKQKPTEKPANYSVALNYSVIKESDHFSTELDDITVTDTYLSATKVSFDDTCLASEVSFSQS
Summary of the method: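 TRHR-expressing HEK293 cells were seeded, cultured 18 h at 37 °C, then loaded with calcium dye for 2 h. Compounds were pre-incubated 5 min at room temperature before 1 nM TRH (final) was added, and kinetic fluorescence was recorded for 3 min.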

[4] = biological target: Thyrotropin-releasing hormone receptor (Homo sapiens) (UniProt P34981); test: qHTS assay to identify small molecule agonists of the thyrotropin-releasing hormone receptor (TRHR) signaling pathway (AID 1346891; calls by dose curve; note: series mostly up to about 58 µM)
Summary of the method: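 Readout was intracellular calcium fluorescence in TRHR-Hek293 cells. Cells were incubated 18 h, dye-loaded 2 h at 37 °C, and treated with compound in agonist mode.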

[5] = Human pregnane X receptor (PXR) small molecule agonists, qHTS cell viability counter screen (AID 1346977); note: nearly all actives have a fitted effect of over 50% in size
Summary of the method: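 In each well, the PXR reporter HepG2 line was checked for viability: CellTiter-Fluor reagent added 23hr post-dosing, fluorescence read after 1hr incubation at 37C.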

[6] = Caspase-3/7 induction in HepG2 cells by small molecules, qHTS assay (AID 1346978); note: nearly all actives have a fitted effect of over 15% in size
Summary of the method: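 Caspase-3/7 induction was measured by Caspase-Glo 3/7 luminescence (30 min, room temperature) after a 17 hr compound exposure of wild-type HepG2 cells seeded at 2,000 per well and pre-incubated 5 hr.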

[7] = Caspase-3/7 induction in CHO-K1 cells by small molecules, qHTS cell viability counter screen (AID 1346979); note: nearly all actives have a fitted effect of over 35% in size
Summary of the method: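 Following a 5hr settling period, CHO-K1 cells at 1,500 per well received DMSO-dissolved compounds. Cell viability was quantified 16hr later by CellTiter-Fluor fluorescence, measured after 1hr with reagent at 37C.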

[8] = Caspase-3/7 induction in CHO-K1 cells by small molecules, qHTS assay (AID 1346980); note: nearly all actives have a fitted effect of over 15% in size
Summary of the method: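 Luminescent Caspase-Glo 3/7 read (30min, room temperature) quantified apoptosis induction. Cells were wild-type CHO-K1, treated with compound for 17hr at 37 C and 5% CO2.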

[9] = biological target: Nuclear receptor subfamily 1 group I member 2 (Homo sapiens) (UniProt O75469); test: Human pregnane X receptor (PXR) small molecule agonists, qHTS assay (AID 1346982); note: nearly all actives have a fitted effect of over 35% in size; note: potency is the fitted concentration of half-maximal effect
Chain of Nuclear receptor subfamily 1 group I member 2 (Homo sapiens) (O75469 whole entry, looked up): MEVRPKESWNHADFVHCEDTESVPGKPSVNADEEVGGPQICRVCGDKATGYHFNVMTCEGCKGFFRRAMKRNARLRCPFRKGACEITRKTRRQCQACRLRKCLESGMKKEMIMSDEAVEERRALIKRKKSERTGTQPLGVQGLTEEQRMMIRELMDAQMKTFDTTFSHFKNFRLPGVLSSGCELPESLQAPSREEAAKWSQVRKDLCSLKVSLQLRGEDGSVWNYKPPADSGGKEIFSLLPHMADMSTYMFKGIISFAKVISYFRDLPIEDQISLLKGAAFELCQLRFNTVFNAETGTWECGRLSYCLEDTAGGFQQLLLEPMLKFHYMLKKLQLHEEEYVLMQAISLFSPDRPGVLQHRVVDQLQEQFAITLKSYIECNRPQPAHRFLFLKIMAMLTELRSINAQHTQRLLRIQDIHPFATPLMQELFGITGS
Summary of the method: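 PXR-Luc HepG2 cells (CYP3A4 promoter-driven luciferase) were seeded in medium with 5% charcoal-stripped FBS, left 5 hr at 37 C, then exposed to compounds in DMSO for 24 hr. Luminescence was read after ONE-Glo addition.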

[10] = biological target: Cytochrome P450 2D6 (Homo sapiens) (UniProt P10635); test: Cytochrome P450 Family 2 Subfamily D Member 6 (CYP2D6) small molecule antagonists: luciferase reporter qHTS assay (AID 1671196); note: nearly all actives have a fitted effect of over 50% in size; note: potency is the fitted concentration of half-maximal effect
Chain of Cytochrome P450 2D6 (Homo sapiens) (P10635 whole entry, looked up): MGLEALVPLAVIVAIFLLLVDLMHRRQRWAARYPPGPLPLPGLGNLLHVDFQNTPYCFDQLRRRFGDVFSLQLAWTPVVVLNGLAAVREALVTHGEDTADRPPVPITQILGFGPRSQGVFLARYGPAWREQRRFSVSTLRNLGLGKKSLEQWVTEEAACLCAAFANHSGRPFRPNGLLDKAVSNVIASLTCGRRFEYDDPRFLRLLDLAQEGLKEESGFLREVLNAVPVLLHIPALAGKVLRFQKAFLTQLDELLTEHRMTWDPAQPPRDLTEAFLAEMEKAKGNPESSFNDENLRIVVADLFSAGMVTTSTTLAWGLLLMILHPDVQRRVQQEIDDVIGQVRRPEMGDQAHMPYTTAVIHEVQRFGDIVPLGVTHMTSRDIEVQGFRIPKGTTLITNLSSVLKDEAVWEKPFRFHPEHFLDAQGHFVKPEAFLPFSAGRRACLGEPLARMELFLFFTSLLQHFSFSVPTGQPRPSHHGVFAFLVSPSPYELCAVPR
Summary of the method: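 CYP2D6 enzyme–substrate mix was held with compound for 10 min at room temperature, then NADPH regeneration solution was added and the reaction ran 1 h at room temperature. Luciferin product was detected by luminescence after 20 min with detection reagent.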

[11] = biological target: Cytochrome P450 2C9 (Homo sapiens) (UniProt P11712); test: Cytochrome P450 Family 2 Subfamily C Member 9 (CYP2C9) small molecule antagonists: luciferase reporter qHTS assay (AID 1671198); note: nearly all actives have a fitted effect of over 50% in size; note: potency is the fitted concentration of half-maximal effect
Chain of Cytochrome P450 2C9 (Homo sapiens) (P11712 whole entry, looked up): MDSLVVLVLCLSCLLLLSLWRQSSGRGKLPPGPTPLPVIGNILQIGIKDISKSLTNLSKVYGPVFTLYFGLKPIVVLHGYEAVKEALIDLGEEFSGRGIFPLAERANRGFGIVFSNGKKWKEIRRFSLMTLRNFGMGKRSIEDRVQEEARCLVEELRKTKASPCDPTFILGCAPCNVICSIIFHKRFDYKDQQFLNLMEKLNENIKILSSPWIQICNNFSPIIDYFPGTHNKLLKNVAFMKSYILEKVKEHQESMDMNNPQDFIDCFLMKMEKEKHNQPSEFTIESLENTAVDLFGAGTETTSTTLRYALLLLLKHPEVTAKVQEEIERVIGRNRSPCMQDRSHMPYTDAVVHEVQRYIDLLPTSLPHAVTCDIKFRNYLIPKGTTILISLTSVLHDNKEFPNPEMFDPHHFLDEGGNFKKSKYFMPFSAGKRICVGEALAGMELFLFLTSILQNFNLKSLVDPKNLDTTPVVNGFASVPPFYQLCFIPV
Summary of the method: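 Enzyme-substrate mix preincubated with compound 10 min at room temperature; reaction started with NADPH regeneration solution, 1 h 37C. Luminescent luciferin product read after 20 min detection reagent.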

[12] = biological target: Cytochrome P450 1A2 (Homo sapiens) (UniProt P05177); test: Cytochrome P450 Family 1 Subfamily A Member 2 (CYP1A2) small molecule antagonists: luciferase reporter qHTS assay (AID 1671199); note: nearly all actives have a fitted effect of over 50% in size; note: potency is the fitted concentration of half-maximal effect
Chain of Cytochrome P450 1A2 (Homo sapiens) (P05177 whole entry, looked up): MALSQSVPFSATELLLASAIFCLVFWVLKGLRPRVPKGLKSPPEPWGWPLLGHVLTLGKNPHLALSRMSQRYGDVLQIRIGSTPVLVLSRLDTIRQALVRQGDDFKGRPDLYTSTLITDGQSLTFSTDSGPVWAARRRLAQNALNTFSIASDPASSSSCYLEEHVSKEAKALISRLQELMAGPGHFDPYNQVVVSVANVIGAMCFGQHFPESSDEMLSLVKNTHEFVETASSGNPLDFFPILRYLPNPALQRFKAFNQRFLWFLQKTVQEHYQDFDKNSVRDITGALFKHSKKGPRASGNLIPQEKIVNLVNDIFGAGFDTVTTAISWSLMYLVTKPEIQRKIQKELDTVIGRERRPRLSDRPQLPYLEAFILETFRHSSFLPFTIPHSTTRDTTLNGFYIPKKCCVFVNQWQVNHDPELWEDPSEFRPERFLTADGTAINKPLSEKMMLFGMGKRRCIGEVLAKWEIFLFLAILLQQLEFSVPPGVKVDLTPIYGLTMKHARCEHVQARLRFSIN
Summary of the method: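 Human CYP1A2 activity measured with a P450-Glo proluciferin substrate; compounds in DMSO preincubated 10 min at room temperature with enzyme-substrate mix, then NADPH regeneration system added for 1 h. Luciferin detection reagent, 20 min, luminescence read.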

[13] = biological target: Voltage-gated inwardly rectifying potassium channel KCNH2 (Homo sapiens) (UniProt Q12809); test: Human Ether-a-go-go-Related Gene (hERG) channel small molecule antagonists: fluorescence cell-based qHTS assay (AID 1671200)
Chain of Voltage-gated inwardly rectifying potassium channel KCNH2 (Homo sapiens) (Q12809 whole entry, looked up): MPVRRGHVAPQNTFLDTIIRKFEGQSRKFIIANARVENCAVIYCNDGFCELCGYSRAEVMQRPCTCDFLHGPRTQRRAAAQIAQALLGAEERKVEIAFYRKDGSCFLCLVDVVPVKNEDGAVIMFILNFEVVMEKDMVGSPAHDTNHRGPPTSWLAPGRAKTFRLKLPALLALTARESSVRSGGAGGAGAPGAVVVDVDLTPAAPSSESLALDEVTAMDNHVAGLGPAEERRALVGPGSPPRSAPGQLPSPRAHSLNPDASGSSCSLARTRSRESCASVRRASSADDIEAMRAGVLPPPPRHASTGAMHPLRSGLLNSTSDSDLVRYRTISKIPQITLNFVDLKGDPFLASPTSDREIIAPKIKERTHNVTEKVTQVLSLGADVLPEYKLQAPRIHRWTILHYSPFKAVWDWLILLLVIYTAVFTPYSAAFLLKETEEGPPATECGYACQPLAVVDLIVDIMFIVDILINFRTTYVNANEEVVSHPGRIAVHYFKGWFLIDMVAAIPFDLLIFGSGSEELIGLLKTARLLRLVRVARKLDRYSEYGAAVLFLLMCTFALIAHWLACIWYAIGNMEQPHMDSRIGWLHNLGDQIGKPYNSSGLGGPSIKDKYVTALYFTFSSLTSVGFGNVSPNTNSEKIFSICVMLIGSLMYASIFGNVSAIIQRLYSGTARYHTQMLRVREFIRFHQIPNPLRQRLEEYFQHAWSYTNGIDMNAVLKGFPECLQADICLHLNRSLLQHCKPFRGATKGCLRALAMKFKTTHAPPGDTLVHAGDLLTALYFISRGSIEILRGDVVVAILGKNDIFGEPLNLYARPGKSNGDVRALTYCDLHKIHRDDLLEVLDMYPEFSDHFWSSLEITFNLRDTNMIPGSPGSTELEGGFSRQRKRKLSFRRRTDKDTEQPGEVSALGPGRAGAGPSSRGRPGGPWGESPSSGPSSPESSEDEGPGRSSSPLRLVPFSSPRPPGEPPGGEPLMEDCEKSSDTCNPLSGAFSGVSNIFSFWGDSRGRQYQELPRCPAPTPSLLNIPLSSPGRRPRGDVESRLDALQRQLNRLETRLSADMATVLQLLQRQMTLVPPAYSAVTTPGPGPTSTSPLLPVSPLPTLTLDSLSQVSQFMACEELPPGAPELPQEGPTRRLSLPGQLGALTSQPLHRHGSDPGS
Summary of the method: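 In this thallium-flux screen, overnight-cultured U2OS cells bearing the channel are dye-loaded in darkness for an hour, rested 10 min at room temperature, and then monitored kinetically at 480/540 nm for two minutes post-stimulus.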

[14] = biological target: Cytochrome P450 3A4 (Homo sapiens) (UniProt P08684); test: Cytochrome P450 Family 3 Subfamily A Member 4 (CYP3A4) small molecule antagonists: luciferase reporter qHTS assay (AID 1671201); note: nearly all actives have a fitted effect of over 50% in size; note: potency is the fitted concentration of half-maximal effect
Chain of Cytochrome P450 3A4 (Homo sapiens) (P08684 whole entry, looked up): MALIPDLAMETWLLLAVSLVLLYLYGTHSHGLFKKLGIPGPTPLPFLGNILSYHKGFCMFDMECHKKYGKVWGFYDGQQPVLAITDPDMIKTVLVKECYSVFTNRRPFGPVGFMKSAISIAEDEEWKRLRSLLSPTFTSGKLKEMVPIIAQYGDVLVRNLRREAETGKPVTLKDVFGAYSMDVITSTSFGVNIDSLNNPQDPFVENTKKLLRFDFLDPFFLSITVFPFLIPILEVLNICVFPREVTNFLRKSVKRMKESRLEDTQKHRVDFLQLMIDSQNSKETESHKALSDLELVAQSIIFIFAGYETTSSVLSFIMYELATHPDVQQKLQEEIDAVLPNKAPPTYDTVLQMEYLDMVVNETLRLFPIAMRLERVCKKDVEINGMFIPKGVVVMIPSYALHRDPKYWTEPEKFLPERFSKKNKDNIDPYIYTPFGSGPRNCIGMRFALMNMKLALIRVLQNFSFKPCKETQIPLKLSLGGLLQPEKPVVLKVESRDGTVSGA
Summary of the method: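 CYP3A4 activity was followed with a P450-Glo proluciferin substrate. Test compounds in DMSO were preincubated 10 min; NADPH regeneration then ran 1 h, and light output was read 20 min after detection reagent.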

[15] = biological target: Cytochrome P450 2C19 (Homo sapiens) (UniProt P33261); test: Cytochrome P450 Family 2 Subfamily C Member 19 (CYP2C19) small molecule antagonists: luciferase reporter qHTS assay (AID 1671197); note: nearly all actives have a fitted effect of over 65% in size; note: potency is the fitted concentration of half-maximal effect
Chain of Cytochrome P450 2C19 (Homo sapiens) (P33261 whole entry, looked up): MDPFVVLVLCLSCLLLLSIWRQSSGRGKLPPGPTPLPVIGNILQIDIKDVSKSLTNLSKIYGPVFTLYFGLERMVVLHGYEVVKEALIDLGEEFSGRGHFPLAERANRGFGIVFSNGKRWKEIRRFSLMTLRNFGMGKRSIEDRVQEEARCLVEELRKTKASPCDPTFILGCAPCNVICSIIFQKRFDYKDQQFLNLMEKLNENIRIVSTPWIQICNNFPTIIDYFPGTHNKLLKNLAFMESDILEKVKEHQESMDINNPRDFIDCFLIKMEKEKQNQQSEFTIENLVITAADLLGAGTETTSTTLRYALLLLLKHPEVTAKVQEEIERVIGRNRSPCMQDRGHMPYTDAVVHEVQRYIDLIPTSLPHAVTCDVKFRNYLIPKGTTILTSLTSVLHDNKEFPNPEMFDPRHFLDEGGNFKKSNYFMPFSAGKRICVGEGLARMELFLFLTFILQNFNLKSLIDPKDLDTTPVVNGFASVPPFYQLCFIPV
Summary of the method: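 Relative luminescence units recorded 20 min after the detection reagent stopped a 1 h, 37C CYP2C19 reaction on proluciferin substrate, which was started by NADPH regeneration following 10 min room-temperature compound preincubation; ketoconazole positive control.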

[16] = Caspase-3/7 induction in HepG2 cells by small molecules, qHTS cell viability counter screen (AID 1346981); note: series mostly up to about 92 µM; nearly all actives have a fitted effect of over 30% in size
Summary of the method: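 Wild-type HepG2 cells (2,000/well) were allowed to settle for 5 hr at 37 C, 5% CO2, then dosed with compounds in DMSO by pin transfer. After 16 hr at 37 C, CellTiter-Fluor was added and fluorescence read 1 hr later.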

[17] = biological target: Nuclear receptor subfamily 1 group I member 2 (Rattus norvegicus) (UniProt Q9R1A7); test: Rat pregnane X receptor (rPXR) activation by small molecules, qHTS assay (AID 1346983); details: rPXR luciferase reporter cells, One-Glo luminescence, 24 h; max activation: hits give high values; note: nearly all actives have a fitted effect of over 20% in size
Chain of Nuclear receptor subfamily 1 group I member 2 (Rattus norvegicus) (Q9R1A7 whole entry, looked up): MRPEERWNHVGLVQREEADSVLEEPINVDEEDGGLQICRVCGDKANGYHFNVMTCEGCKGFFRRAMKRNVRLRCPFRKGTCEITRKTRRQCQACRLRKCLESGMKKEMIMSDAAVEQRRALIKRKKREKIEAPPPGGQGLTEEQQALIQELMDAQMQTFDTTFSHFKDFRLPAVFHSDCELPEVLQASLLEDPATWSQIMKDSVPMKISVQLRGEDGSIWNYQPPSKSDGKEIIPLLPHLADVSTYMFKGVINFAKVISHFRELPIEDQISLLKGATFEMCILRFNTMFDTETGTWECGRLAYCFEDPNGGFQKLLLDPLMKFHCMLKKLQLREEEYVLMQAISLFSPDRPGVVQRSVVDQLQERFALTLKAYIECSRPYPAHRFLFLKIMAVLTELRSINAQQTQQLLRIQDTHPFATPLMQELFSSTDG
Summary of the method: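 Luminescent readout (One-Glo luciferase, 30 min room temperature) followed 24 hr compound treatment at 37 C of rPXR cells plated 2,000 per well and preincubated 5hr; qHTS format with compounds delivered in DMSO.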

[18] = biological target: Nuclear receptor subfamily 1 group I member 2 (Homo sapiens) (UniProt O75469); test: CYP3A4 induction through human pregnane X receptor (PXR) by small molecules, qHTS assay (AID 1346984); note: nearly all actives have a fitted effect of over 40% in size
Summary of the method: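 DPX-2 cells (HepG2 co-transfected with PXR and CYP3A4 promoter-luciferase) treated with compounds 24 h at 37C; luciferin-IPA CYP3A4 substrate 3uM final added for 3 h, then One-Glo; luminescence read. qHTS format.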

SMILES	outcome [1]	outcome [2]	outcome [3]	outcome [4]	Potency [5]	outcome [6]	Potency [7]	outcome [8]	Potency [9]	Potency [10]	Potency [11]	Potency [12]	Potency [13]	Potency [14]	Potency [15]	Potency [16]	max activation [17] [%]	outcome [18]
O=C(O)c1ccccc1C(=O)Nc1ccc(S(=O)(=O)Nc2nccs2)cc1	inactive	inactive	inactive	inactive	inactive	inactive	inactive	inactive	inactive	inactive	inactive	inactive	inactive	inactive				
Nc1nc(=O)n([C@@H]2O[C@H](CO)[C@@H](O)[C@@H]2F)cc1I	inactive	inactive	inactive	inactive	inactive	inactive	inactive	inactive	inactive	inactive	inactive	inactive	inactive		inactive			
Oc1ccccc1Cc1ccccc1O	inactive	inactive	inactive	inactive	inactive	inactive	inactive	inactive	61.1 µM (active)		39.9 µM (active)		inactive		10 µM (active)	inactive		
CCC(=O)c1ccc(O)cc1	inactive	inactive	inactive	inactive	inactive	inactive	inactive	inactive	inactive		inactive			inactive				
O=C1OC(=O)c2cc(Oc3ccc4c(c3)C(=O)OC4=O)ccc21	inactive	inactive	inactive	inactive	inactive	inactive		inactive	inactive	inactive	inactive	inactive	inactive		inactive	inactive		
CC(Cl)COP(=O)(OCC(C)Cl)OCC(C)Cl (stereo not given)	inactive	inactive	inactive	inactive	inactive	inactive		inactive	13.6 µM (active)	inactive		22.3 µM (active)	inactive	inactive				
CCOC(=O)C(=O)c1csc(NC=O)n1	inactive	inactive	inactive	inactive	inactive	inactive		inactive	inactive		inactive	19.5 µM (active)	inactive		inactive	inactive		
CN(C1CCCCC1)S(=O)(=O)c1ccccc1N	inactive	inactive	inactive	inactive	inactive		inactive	inactive	27.3 µM (active)		6.33 µM (active)				3.17 µM (active)			
O=C(O)CCNC(=O)c1ccccc1	inactive	inactive	inactive	inactive	inactive	inactive		inactive	inactive	inactive	inactive	inactive	inactive	inactive		inactive		
CC1CCC(C(C)(C)S)C(=O)C1 (stereo not given)	inactive	inactive	inactive	inactive	inactive	inactive		inactive	61.1 µM (active)		39.9 µM (active)	inactive			79.6 µM (active)			
Cc1cc(O)c2c(c1)C(=O)c1cccc(O)c1C2=O	inactive	inactive	inactive	inactive	inactive	inactive		inactive		inactive	inactive	15.5 µM (active)	inactive	inactive	inactive	inactive		
C=C[C@@H](C)CCC=C(C)C	inactive	inactive	inactive	inactive	inactive	inactive		inactive	inactive		inactive	39.9 µM (active)	inactive	inactive				
CCS(=O)(=O)CCn1c([N+](=O)[O-])cnc1C	inactive	inactive	inactive	inactive	inactive	inactive		inactive					inactive			inactive		
NC(=O)NC(=O)Cc1ccccc1	inactive	inactive	inactive	inactive	inactive		inactive	inactive	inactive	inactive	inactive		inactive	inactive	inactive		-4.53	inactive
CCCCCCCCCCCCOC(C)=O	inactive	inactive	inactive	inactive	inactive		inactive	inactive	inactive	inactive	inactive	inactive	inactive	inactive	inactive	inactive		
O=C(O)c1c(Cl)ccc(Cl)c1Cl	inactive	inactive	inactive	inactive	inactive		inactive	inactive	inactive	inactive		inactive	inactive		inactive	inactive		
CCCCC(CC)COC(=O)c1ccccc1 (stereo not given)	inactive	inactive	inactive	inactive	inactive		inactive	inactive	inactive	inactive		28.3 µM (active)	inactive	inactive	inactive	inactive		
C=CCOc1c(Br)cc(Br)cc1Br	inactive	inactive	inactive	inactive	inactive	inactive		inactive	inactive		8.94 µM (active)	2.83 µM (active)	inactive		7.96 µM (active)	inactive		
C=CC(C)(O)CC/C=C(\C)CC (stereo not given)	inactive	inactive	inactive	inactive	inactive	inactive		inactive		inactive			inactive	22.5 µM (active)	40 µM (active)			
CO/N=C(/C(=O)N[C@@H]1C(=O)N2C(C(=O)O)=C(Cn3nnc(C)n3)CS[C@H]12)c1csc(N)n1	inactive	inactive	inactive	inactive	inactive		inactive	inactive	inactive	inactive	inactive	inactive	inactive	inactive	inactive	inactive		
Nc1ccnc(=O)[nH]1	inactive	inactive	inactive	inactive	inactive	inactive		inactive	inactive	inactive	inactive	inactive	inactive	inactive	inactive			
CCCCCC1Nc2cc(C(F)(F)F)c(S(N)(=O)=O)cc2S(=O)(=O)N1 (stereo not given)	inactive	inactive	inactive	inactive	inactive		inactive	inactive	inactive	13.8 µM (active)	1.55 µM (active)	inactive			inactive	inactive		
CCCCCN(CCCOC)C(=O)C(CCC(=O)O)NC(=O)c1ccc(Cl)c(Cl)c1 (stereo not given)	inactive	inactive	inactive	inactive	inactive	inactive		inactive	inactive	inactive	13.8 µM (active)	30.9 µM (active)	inactive	inactive	inactive			
COc1cc(C=O)ccc1OC(=O)C(C)C	inactive	inactive	inactive	inactive	inactive		inactive	inactive	inactive	inactive	35.6 µM (active)		inactive	inactive	39.9 µM (active)	inactive		
CC1=CC[C@H](CC=O)C1(C)C	inactive	inactive	inactive	inactive	inactive	inactive		inactive	48.6 µM (active)	inactive		31.7 µM (active)	inactive	63.3 µM (active)		inactive		
